Data on 38 molecules can be found in PubChem BioAssay (Tox21).

Inconclusive results are not listed. Entries that show only a call come without a potency. Activity calls are given as the source filed them. Calls follow the shape of the dose curve; as a rule, active = well fitted cell-killing curve with a large enough effect in the repeat runs; inconclusive = weak or mixed curves, or effect the other way; inactive = flat fitted curve, though single readings scatter.

The nature of this assay: qHTS RealTime-Glo MT Cell Viability Assay in HEK293 cells - 0 hour (AID 1224880). Also: top concentration of the series differs between compounds; nearly all actives have a fitted effect of over 45% in size. Conditions: RealTime-Glo luminescence; series mostly up to 76.8 µM. Put shortly:
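Real-time viability in HEK293: signal arises when living cells convert a prosubstrate for NanoLuc in the medium, so luminescence tracks viable cell number. Compound (23 nL, DMSO) added 5 h post-seeding; kinetic reads at 0–40 h, 37 C.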
`CCCCN(CCCC)CCCC`: the Potency result is “inactive”. Turning to `CCOC(=O)NNc1nncc2ccccc12`, the Potency result is “inactive”. In the case of `C[Si](O[Si](C)(C)C)O[Si](C)(C)C`, the Potency entry is “inactive”. The same measure for `N[C@@H](Cc1cc(I)c(Oc2cc(I)c(O)c(I)c2)c(I)c1)C(=O)O`: “inactive”; for `O=C(O)c1ccccc1C(c1ccc(O)cc1)c1ccc(O)cc1`: “inactive”; for `CCCCCCCCC/C=C/CC1CC(=O)OC1=O` (stereo not drawn): “inactive”. The same measure for `C#C[C@]1(O)CC[C@H]2[C@@H]3CCC4=CC(=O)CC[C@@H]4[C@H]3CC[C@@]21C`: “inactive”; for `CCCCCC(N)=O`: “inactive”. Take `O=C(O)c1ccc(C(=O)O)cc1`: the Potency entry is “inactive”. The same measure for `CC1CCC(C(C)C)C(O)C1` (stereo not drawn): “inactive”; for `CC1CCC2CC1C2(C)C` (stereo not drawn): “inactive”. Under `CSCCC=O` stands “inactive”; under `OCCOCCOCCO`, “inactive”. Under `O=c1[nH]nnc2ccccc12` stands “inactive”. Regarding `CC(=O)CC(=O)Nc1ccccc1C`, the Potency entry is “inactive”.

For `CN(C)CCC(c1ccccc1)c1ccccn1` (stereo not drawn), the Potency entry was “inactive”. For the molecule `CCCCCC/C(C=O)=C\c1ccccc1`, the Potency entry is “inactive”. Consider `Nc1ccccc1[N+](=O)[O-]`, for which the Potency result was “inactive”. Under `C=C(C)C(=O)O[C@H]1C[C@@H]2CC[C@@]1(C)C2(C)C` stands “inactive”; under `OCC(CO)(CBr)CBr`, “inactive”; under `CC(=O)Nc1ccccc1`, “inactive”. Regarding `CCCCOC(=O)COc1ccc(Cl)cc1Cl`, the Potency result is “inactive”.

In the case of `CCCCC(CC)COC(=O)CCCCC(=O)OCC(CC)CCCC` (stereo not drawn), the Potency result was “inactive”. Under `C[C@H]1C[C@H]2[C@@H]3CCC4=CC(=O)C=C[C@]4(C)[C@@]3(F)[C@@H](O)C[C@]2(C)[C@@]1(O)C(=O)CO` stands “inactive”; under `O=P(OC(CCl)CCl)(OC(CCl)CCl)OC(CCl)CCl`, “inactive”. The same measure for `Cc1ccc(N(C)C)cc1`: “inactive”; for `COc1ccc(NC(C)=O)cc1N`: “inactive”. Under `C/C=C1/CC2C=CC1C2` (stereo not drawn) stands “inactive”; under `C#CCN(C)Cc1ccccc1`, “inactive”.

As for `C=C(C)C(=O)OCCOCCOCCOC(=O)C(=C)C`, the Potency result is “inactive”. Under `CC(C)CC(=O)CC(C)C` stands “inactive”; under `CCC(O)OCCCOC` (stereo not drawn), “inactive”. `OCc1cccnc1`: the Potency result is “inactive”. As for `CC1=CCC2CC1C2(C)C` (stereo not drawn), the Potency result was “inactive”.

Consider `O=C(O)c1ccc2c(c1)C(=O)OC2=O`, for which the Potency result is “inactive”. `CCCCCOC(C)=O`: the Potency result was “inactive”.

As for `O=C=NCCCCCCN=C=O`, the Potency result is “inactive”. Under `CCc1ccc(CCOc2ccc(CC3SC(=O)NC3=O)cc2)nc1` (stereo not drawn) stands “inactive”.
